Assay outcomes: PubChem BioAssay, The Scripps Research Institute Molecular Screening Center
TbREL1 primary: TbREL1 RNA ligase inhibitors, primary screen, biochemical, FRET fluorescence. RNA-editing ligase 1, mitochondrial (Trypanosoma brucei brucei), P86926. TbREL1 RNA ligation. inhibition, % at 9.66 µM. hit rate 0.49% among 89,000;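 active = inhibition above the mean inhibition across all screened compounds plus 3 SD, cut at about 11% in these data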
Target sequence (P86926 whole entry, looked up): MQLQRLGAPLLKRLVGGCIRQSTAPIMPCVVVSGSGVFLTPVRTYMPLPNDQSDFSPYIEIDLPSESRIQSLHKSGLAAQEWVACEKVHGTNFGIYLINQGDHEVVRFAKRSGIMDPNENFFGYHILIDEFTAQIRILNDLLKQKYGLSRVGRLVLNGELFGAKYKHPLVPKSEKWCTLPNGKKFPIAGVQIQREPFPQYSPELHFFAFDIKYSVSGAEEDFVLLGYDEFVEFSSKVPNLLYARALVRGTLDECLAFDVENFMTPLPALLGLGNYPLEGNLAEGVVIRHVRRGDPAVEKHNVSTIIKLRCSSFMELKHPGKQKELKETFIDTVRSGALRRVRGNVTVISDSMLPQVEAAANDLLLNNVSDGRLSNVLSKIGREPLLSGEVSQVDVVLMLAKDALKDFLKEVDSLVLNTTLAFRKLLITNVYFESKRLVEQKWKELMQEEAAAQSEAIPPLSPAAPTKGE
TbREL1 confirm: TbREL1 RNA ligase inhibitors, confirmation, biochemical, FRET fluorescence, triplicate; shares compounds with TbREL1 primary; TbREL1 RNA ligation; inhibition, % at 9.66 µM; hit rate 37% among 390;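 active = mean inhibition across replicates above a set limit taken from the earlier primary screen, cut at about 11% in these data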
Each line names hits and unclear results; the compound was inactive in the other large screens (follow-up assays come after a bar, where shown). This excerpt belongs to a sample that is enriched for hits.

CCCc1nc2c(=O)n(C)c(=O)nc-2n(C)n1	TbREL1 primary 61.4 | TbREL1 confirm 85.6
Nc1ccn([C@@H]2O[C@H](C(=O)N[C@H](Cc3ccccc3)C(=O)NCC(F)(F)F)[C@@H](O)[C@H]2O)c(=O)n1	none
COc1ccc(OCC(O)Cn2c(=N)n(Cc3ccccc3)c3ccccc32)cc1 (centres undefined)	none
COC(=O)[C@@H]1[C@H](O[Si](C)(C)C(C)(C)C)C2OC2C[C@H]1S(=O)(=O)c1ccccc1 (some centres undefined)	none
Cc1cccc(OCC(O)Cn2c(=N)n(CCN3CCCCC3)c3ccccc32)c1 (centres undefined)	TbREL1 primary 11.9 | TbREL1 confirm inactive
O=C(Nc1nccs1)c1cnccn1	none
CCOc1ccc(N(CC(=O)Nc2c(C)n(C)n(-c3ccccc3)c2=O)S(=O)(=O)c2ccc3c(c2)N(C(=O)C2CCC2)CC3)cc1	none
COc1cc2c(cc1NC(=O)CSc1nnc(-c3ccccc3C)n1Cc1ccco1)oc1ccccc12	none
CCOc1cccc(-c2nn3c(-c4cccc(C)c4)nnc3s2)c1	none
N=c1n(CCO)c2ccccc2n1CCN1CCCCC1	none
Cc1ccc(-c2nc(C3CCCN(S(=O)(=O)c4ccccc4)C3)no2)cc1 (centres undefined)	none
COC(=O)C1=C(C)N(Cc2ccccc2)C(=S)NC1c1ccc(-c2ccccc2)cc1 (centres undefined)	none
COC(=O)[C@]12C[C@H](CC(=O)NCc3ccccc3)C(=O)N(Cc3cccc4ccccc34)C1=C[C@H](COCc1ccccc1)O[C@@H]2C	none
CCOC(=O)Cc1nnc(NC(=O)COc2ccc(C)cc2)s1	none
CCCCNC(=O)O[C@H]1CC[C@@]23CCCN2C(=O)CCC[C@H]3[C@H]1C	none
Oc1ccccc1/C=N/Nc1cc(N2CCCC2)nc(N2CCCC2)n1	TbREL1 primary 19.4 | TbREL1 confirm 38.0
COC(=O)C1=C(C)NC(=S)NC1c1ccc(Br)cc1 (centres undefined)	none
O=Nc1c(O)n(Cc2ccccc2)c2ccccc12	none
CN(C(=O)COC(=O)c1cccs1)c1c(N)n(Cc2ccccc2)c(=O)[nH]c1=O	none
Clc1nssc1=Nc1ccc(Br)cc1	none
O=C(Nc1nccs1)c1ccccn1	TbREL1 primary 15.3 | TbREL1 confirm inactive
Cc1ccc(NC(=O)[C@@H]2CC(=O)O[C@@H]2c2ccccc2)c(C)c1	none
CN1C2=N[C@@H](c3ccccc3)CC(=O)N2/C(=C\c2ccccc2)[C@H]1c1ccccc1	none
COC(=O)[C@]12C[C@H](CC(=O)NCCCN3CCCC3=O)C(=O)N(Cc3ccc4c(c3)OCO4)C1=C[C@H](C(C)C)O[C@@H]2C1CC1	none
CC(C)Nc1nc(NCCOc2ccccc2)c2sccc2n1	TbREL1 primary 13.5 | TbREL1 confirm inactive
O=C(Nc1ccc(Cl)cc1Cl)OC1CCC12CCC(c1ccccc1)CC2 (centres undefined)	none
CCC(C)NC(=O)CNc1nnnn1-c1ccccc1 (centres undefined)	none
Nn1c(SCC(=O)Nc2ccc(OCc3ccccc3)cc2)nnc1-c1cc(-c2ccccc2)n[nH]1	none
CNc1nc(NCc2ccccc2)c2sccc2n1	none
O=C(Nc1ccccc1)N1CCCN(c2ccc(C(F)(F)F)cc2[N+](=O)[O-])CC1	none
COC(=O)[C@]12C[C@H](CC(=O)NCCCCc3ccccc3)C(=O)N(Cc3ccc4c(c3)OCO4)C1=C[C@H](C(C)C)O[C@@H]2C1CC1	none
CCN1C(=NCc2cccc(Cl)c2)N[C@@H](c2cccc(F)c2)C(C(=O)OC)=C1C	none
COc1c(C(C)(C)C)cc(S(=O)(=O)N2c3ccccc3C[C@H]2C)cc1C(C)(C)C	none
O=C(NCc1cc(C(F)(F)F)ccc1Cl)c1cccc2c1C(=O)c1ccc(N3CCCCC3)cc1S2(=O)=O	TbREL1 primary 41.3 | TbREL1 confirm inactive
CCN1CCN(CCOCCOc2ccccc2)CC1	none
Cc1nn(CCC(=O)NNC(=O)Nc2ccccc2F)c(C)c1[N+](=O)[O-]	none
CCC(=O)NC(c1cccs1)c1cc([N+](=O)[O-])c2cccnc2c1OC (centres undefined)	TbREL1 primary 32.8 | TbREL1 confirm inactive
CCOc1cc(/C=N/Nc2nc(N3CCCC3)nc(N3CCCC3)n2)ccc1O	none
COc1ccccc1NC(=O)c1cccs1	none
O=C(C[n+]1cc(-c2ccc(F)cc2)n2c1CCC2)Nc1nc(-c2ccc(F)cc2)cs1	none
CC(=O)NC(c1cccs1)c1cc(F)c2cccnc2c1O (centres undefined)	none
O=C(/C=C/c1cccc([N+](=O)[O-])c1)Nc1cc(C(=O)O)cc(C(=O)O)c1	none
COc1cccc(N2CCN(CC(=O)NCc3ccco3)CC2)c1	none
O=C(Nc1ccc(F)cc1)OCc1cn(Cc2ccc(F)c(F)c2)nn1	none
O=C(c1cccc(F)c1)N1CCCC(c2nc(-c3cccs3)no2)C1 (centres undefined)	none
O=C(Nc1ccc(F)cc1)N1CCCN(c2ccc(C(F)(F)F)cn2)CC1	TbREL1 primary 24.9 | TbREL1 confirm inactive
CCC(=O)NC(c1cccs1)c1ccc2cccnc2c1O (centres undefined)	none
COC(=O)[C@]12C[C@H](CC(=O)NCc3cccc(C(F)(F)F)c3)C(=O)N(Cc3ccco3)C1=C[C@H](C1CCCC1)O[C@@H]2C	none
CCOC(=O)Cc1nnc(NC(=O)c2ncn[nH]2)s1	TbREL1 primary 11.4 | TbREL1 confirm inactive
Cc1ccc(S(=O)(=O)N2CCCC(C(=O)Nc3c(C)n(C)n(-c4ccccc4)c3=O)C2)cc1 (centres undefined)	none
c1nc(NCC2CC2)c2cc(-c3ccc4c(c3)OCO4)ccc2n1	none
CCOC(=O)[C@]12CCCC=C1N(CCCOC)C(=O)[C@@H]2CC(=O)N1CCN(C(=O)c2ccco2)CC1	none
O=C(NCc1ccccc1)C1CCN(c2nc(-c3ccc(Br)cc3)cs2)CC1	none
O=C(Cc1csc(N2CCOCC2)n1)N/N=C/c1ccc(O)c(O)c1O	TbREL1 primary 12.1 | TbREL1 confirm 35.4
O=C(OCc1cn(Cc2ccc(F)cc2F)nn1)N1CCCC1	none
CC(=O)N1CCN(S(=O)(=O)c2ccc3c(c2)oc(=O)n3C)CC1	none
CCCCN(C)S(=O)(=O)c1ccc2[nH]c(=O)oc2c1	none
COC(=O)C1=C(C)N(Cc2cccc(C(F)(F)F)c2)C(=NCc2ccc(OC)cc2)NC1c1ccc(F)cc1 (centres undefined)	TbREL1 primary 12.0 | TbREL1 confirm 13.7
COc1ccc(CCn2c(C)nc3c(c(=O)c4ccccc4n3C)c2=O)cc1	none
COc1cccc(CN(C)C(=O)[C@H]2O[C@@H](n3cnc4c(=O)[nH]c(N)nc43)[C@H](O)[C@@H]2O)c1	TbREL1 primary 14.1 | TbREL1 confirm 19.3
COc1ccccc1C(=O)n1ccc2ccc(-c3ccc4ccn(Cc5ccccc5)c4c3)cc21	none
CC(=O)N(C)c1ccc(NC(=O)/C=C/c2ccccc2Cl)cc1	none
COc1ccc(C(=O)C2CCN(c3ncnc4sccc34)CC2)cc1	none
CCCCCn1nnnc1C1(C)CN(S(C)(=O)=O)CC(=O)N1Cc1ccco1 (centres undefined)	none
c1ccc(C2CCC3(CC2)CCC3NCc2cccs2)cc1 (centres undefined)	none
CC(=O)N1CCc2c1cccc2S(=O)(=O)NC(CC(C)C)C(=O)Nc1ccccc1C (centres undefined)	none
CSc1nnc(SCC(=O)N(C)c2c(N)n(Cc3ccccc3)c(=O)[nH]c2=O)s1	none
CN(C)CCOCCOc1ccccc1-c1ccccc1	TbREL1 primary 15.3 | TbREL1 confirm inactive
